Results taken from the supplement of paper PMC4466140.

Legend:
Assay in all cases: SPOT peptide array binding signal intensity (averaged, normalized) (arbitrary units (background-subtracted, floor 0; scale differs between SH3 domains)); higher = stronger binding of the SH3 domain to the peptide
[1] = target: CaNbp2
Summary of the method: (§1)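 Peptides were synthetic 15-mers on cellulose membranes, with every cysteine replaced by serine. They were incubated overnight at 4°C with GST-SH3 domains from four yeast species at 10 μg/ml in TBS-based blocking buffer. Binding signal, the replicate-averaged normalized and background-subtracted spot intensity, is in arbitrary units that differ between domains.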

[2] = target: CaRvs167
Summary of the method: as §1

[3] = target: CaRvs167-3
Summary of the method: as §1

[4] = target: CaSho1
Summary of the method: as §1

[5] = target: CaSla1-D1-D2
Summary of the method: as §1

[6] = target: CaSla1-D3
Summary of the method: as §1

[7] = target: ScAbp1
Summary of the method: as §1

[8] = target: ScBbc1
Summary of the method: as §1

[9] = target: ScBem1-D1
Summary of the method: as §1

[10] = target: ScBzz1-D1
Summary of the method: as §1

[11] = target: ScBzz1-D2
Summary of the method: as §1

[12] = target: ScCyk3
Summary of the method: as §1

[13] = target: ScFus1
Summary of the method: as §1

[14] = target: ScHof1
Summary of the method: as §1

[15] = target: ScHse1
Summary of the method: as §1

[16] = target: ScLsb1
Summary of the method: as §1

[17] = target: ScLsb2
Summary of the method: as §1

[18] = target: ScLsb3
Summary of the method: as §1

[19] = target: ScLsb4
Summary of the method: as §1

[20] = target: ScMyo3
Summary of the method: as §1

[21] = target: ScMyo5
Summary of the method: as §1

[22] = target: ScNbp2
Summary of the method: as §1

[23] = target: ScPex13
Summary of the method: as §1

[24] = target: ScRvs167
Summary of the method: as §1

[25] = target: ScSho1
Summary of the method: as §1

[26] = target: ScSla1-D1-D2
Summary of the method: as §1

[27] = target: ScSla1-D3
Summary of the method: as §1

[28] = target: SpAbp1-D1
Summary of the method: as §1

[29] = target: SpBbc1
Summary of the method: as §1

[30] = target: SpBzz1-D1
Summary of the method: as §1

[31] = target: SpBzz1-D2
Summary of the method: as §1

[32] = target: SpCyk3
Summary of the method: as §1

[33] = target: SpHof1
Summary of the method: as §1

[34] = target: SpHof1-2
Summary of the method: as §1

[35] = target: SpHof1-3
Summary of the method: as §1

[36] = target: SpHse1
Summary of the method: as §1

[37] = target: SpLsb1
Summary of the method: as §1

[38] = target: SpLsb4
Summary of the method: as §1

[39] = target: SpMyo1
Summary of the method: as §1

[40] = target: SpNbp2
Summary of the method: as §1

[41] = target: SpPex13
Summary of the method: as §1

[42] = target: SpRvs167
Summary of the method: as §1

[43] = target: SpSla1-D1-D2
Summary of the method: as §1

[44] = target: SpSla1-D3
Summary of the method: as §1

[45] = target: AgAbp1
Summary of the method: as §1

[46] = target: AgBbc1
Summary of the method: as §1

[47] = target: AgBem1-D1
Summary of the method: as §1

[48] = target: AgBzz1-D1
Summary of the method: as §1

[49] = target: AgBzz1-D2
Summary of the method: as §1

[50] = target: AgCyk3
Summary of the method: as §1

[51] = target: AgFus1
Summary of the method: as §1

[52] = target: AgHof1
Summary of the method: as §1

[53] = target: AgHse1
Summary of the method: as §1

[54] = target: AgLsb1
Summary of the method: as §1

[55] = target: AgLsb4
Summary of the method: as §1

[56] = target: AgMyo5
Summary of the method: as §1

[57] = target: AgNbp2
Summary of the method: as §1

[58] = target: AgRvs167
Summary of the method: as §1

[59] = target: AgSho1
Summary of the method: as §1

[60] = target: AgSla1-D1-D2
Summary of the method: as §1

[61] = target: AgSla1-D3
Summary of the method: as §1

[62] = target: CaAbp1-D1
Summary of the method: as §1

[63] = target: CaAbp1-D2
Summary of the method: as §1

[64] = target: CaBbc1
Summary of the method: as §1

[65] = target: CaBem1-D1
Summary of the method: as §1

[66] = target: CaBzz1-D1
Summary of the method: as §1

[67] = target: CaBzz1-D2
Summary of the method: as §1

[68] = target: CaCyk3
Summary of the method: as §1

[69] = target: CaFus1
Summary of the method: as §1

[70] = target: CaHof1
Summary of the method: as §1

[71] = target: CaHse1
Summary of the method: as §1

[72] = target: CaLsb1
Summary of the method: as §1

[73] = target: CaLsb4
Summary of the method: as §1

[74] = target: CaMyo5
Summary of the method: as §1

B1: unnamed (peptide)
chain: AVPPPPPPPPLPESL
- SPOT peptide array binding signal intensity [1]: 23.5
- SPOT peptide array binding signal intensity [2]: 3.67
- SPOT peptide array binding signal intensity [3]: 1.5
- SPOT peptide array binding signal intensity [4]: 4.5
- SPOT peptide array binding signal intensity [5]: ≤ 0
- SPOT peptide array binding signal intensity [6]: ≤ 0
- SPOT peptide array binding signal intensity [7]: ≤ 0
- SPOT peptide array binding signal intensity [8]: ≤ 0
- SPOT peptide array binding signal intensity [9]: ≤ 0
- SPOT peptide array binding signal intensity [10]: 13
- SPOT peptide array binding signal intensity [11]: ≤ 0
- SPOT peptide array binding signal intensity [12]: 1
- SPOT peptide array binding signal intensity [13]: ≤ 0
- SPOT peptide array binding signal intensity [14]: 13.5
- SPOT peptide array binding signal intensity [15]: 34
- SPOT peptide array binding signal intensity [16]: ≤ 0
- SPOT peptide array binding signal intensity [17]: ≤ 0
- SPOT peptide array binding signal intensity [18]: ≤ 0
- SPOT peptide array binding signal intensity [19]: ≤ 0
- SPOT peptide array binding signal intensity [20]: 1190
- SPOT peptide array binding signal intensity [21]: 712
- SPOT peptide array binding signal intensity [22]: 22
- SPOT peptide array binding signal intensity [23]: 538
- SPOT peptide array binding signal intensity [24]: 2.33
- SPOT peptide array binding signal intensity [25]: ≤ 0
- SPOT peptide array binding signal intensity [26]: ≤ 0
- SPOT peptide array binding signal intensity [27]: 1.25
- SPOT peptide array binding signal intensity [28]: 6
- SPOT peptide array binding signal intensity [29]: 3
- SPOT peptide array binding signal intensity [30]: 3120
- SPOT peptide array binding signal intensity [31]: 4.25
- SPOT peptide array binding signal intensity [32]: ≤ 0
- SPOT peptide array binding signal intensity [33]: ≤ 0
- SPOT peptide array binding signal intensity [34]: ≤ 0
- SPOT peptide array binding signal intensity [35]: ≤ 0
- SPOT peptide array binding signal intensity [36]: 10.5
- SPOT peptide array binding signal intensity [37]: 4.75
- SPOT peptide array binding signal intensity [38]: 27
- SPOT peptide array binding signal intensity [39]: 980
- SPOT peptide array binding signal intensity [40]: 16
- SPOT peptide array binding signal intensity [41]: ≤ 0
- SPOT peptide array binding signal intensity [42]: 64.7
- SPOT peptide array binding signal intensity [43]: 1
- SPOT peptide array binding signal intensity [44]: ≤ 0

B2: unnamed (peptide)
chain: VNIPSPSSSPPPIPK
- SPOT peptide array binding signal intensity [45]: 8
- SPOT peptide array binding signal intensity [46]: ≤ 0
- SPOT peptide array binding signal intensity [47]: 28
- SPOT peptide array binding signal intensity [48]: ≤ 0
- SPOT peptide array binding signal intensity [49]: 5
- SPOT peptide array binding signal intensity [50]: 0.5
- SPOT peptide array binding signal intensity [51]: 0.5
- SPOT peptide array binding signal intensity [52]: ≤ 0
- SPOT peptide array binding signal intensity [53]: 20.5
- SPOT peptide array binding signal intensity [54]: ≤ 0
- SPOT peptide array binding signal intensity [55]: ≤ 0
- SPOT peptide array binding signal intensity [56]: 2570
- SPOT peptide array binding signal intensity [57]: ≤ 0
- SPOT peptide array binding signal intensity [58]: 0.5
- SPOT peptide array binding signal intensity [59]: ≤ 0
- SPOT peptide array binding signal intensity [60]: 8
- SPOT peptide array binding signal intensity [61]: ≤ 0
- SPOT peptide array binding signal intensity [62]: 5
- SPOT peptide array binding signal intensity [63]: 9
- SPOT peptide array binding signal intensity [64]: ≤ 0
- SPOT peptide array binding signal intensity [65]: 10
- SPOT peptide array binding signal intensity [66]: 34
- SPOT peptide array binding signal intensity [67]: 4.75
- SPOT peptide array binding signal intensity [68]: ≤ 0
- SPOT peptide array binding signal intensity [69]: 47.5
- SPOT peptide array binding signal intensity [70]: 0.5
- SPOT peptide array binding signal intensity [71]: ≤ 0
- SPOT peptide array binding signal intensity [72]: ≤ 0
- SPOT peptide array binding signal intensity [73]: ≤ 0
- SPOT peptide array binding signal intensity [74]: 1400
- SPOT peptide array binding signal intensity [1]: 19.5
- SPOT peptide array binding signal intensity [2]: ≤ 0
- SPOT peptide array binding signal intensity [3]: 2.25
- SPOT peptide array binding signal intensity [4]: 2
- SPOT peptide array binding signal intensity [5]: ≤ 0
- SPOT peptide array binding signal intensity [6]: 1.25
- SPOT peptide array binding signal intensity [7]: ≤ 0
- SPOT peptide array binding signal intensity [8]: 1
- SPOT peptide array binding signal intensity [9]: ≤ 0
- SPOT peptide array binding signal intensity [10]: ≤ 0
- SPOT peptide array binding signal intensity [11]: 6
- SPOT peptide array binding signal intensity [12]: ≤ 0
- SPOT peptide array binding signal intensity [13]: ≤ 0
- SPOT peptide array binding signal intensity [14]: ≤ 0
- SPOT peptide array binding signal intensity [15]: 35
- SPOT peptide array binding signal intensity [16]: ≤ 0
- SPOT peptide array binding signal intensity [17]: ≤ 0
- SPOT peptide array binding signal intensity [18]: ≤ 0
- SPOT peptide array binding signal intensity [19]: ≤ 0
- SPOT peptide array binding signal intensity [20]: 3090
- SPOT peptide array binding signal intensity [21]: 2780
- SPOT peptide array binding signal intensity [22]: 6
- SPOT peptide array binding signal intensity [23]: ≤ 0
- SPOT peptide array binding signal intensity [24]: ≤ 0
- SPOT peptide array binding signal intensity [25]: 1.5
- SPOT peptide array binding signal intensity [26]: 2.5
- SPOT peptide array binding signal intensity [27]: ≤ 0
- SPOT peptide array binding signal intensity [28]: 1
- SPOT peptide array binding signal intensity [29]: ≤ 0
- SPOT peptide array binding signal intensity [30]: 80.5
